For 63 compounds, activity, negative = inhibition and AC50 results are on record in PubChem BioAssay AID1851 (National Center for Advancing Translational Sciences (NCATS), 2009).

In all, about 16,000 compounds went through this assay and about 5,800 (36%) were called active. About 23% were inconclusive and are not listed. The list shows a part of the results. Values without a mark were called inactive. Calls come from the whole dose curve; as a rule, active = well fitted curve in the direction sought with a large enough effect; inconclusive = small, poorly fitted or top-dose-only effect, or effect the other way; inactive = no such curve, though single readings can be large or run the other way.
% is set by controls: 0 for no effect and ±100 for the full control effect.

Cytochrome P450 2C19 (Homo sapiens), sequence (P33261 whole entry, looked up): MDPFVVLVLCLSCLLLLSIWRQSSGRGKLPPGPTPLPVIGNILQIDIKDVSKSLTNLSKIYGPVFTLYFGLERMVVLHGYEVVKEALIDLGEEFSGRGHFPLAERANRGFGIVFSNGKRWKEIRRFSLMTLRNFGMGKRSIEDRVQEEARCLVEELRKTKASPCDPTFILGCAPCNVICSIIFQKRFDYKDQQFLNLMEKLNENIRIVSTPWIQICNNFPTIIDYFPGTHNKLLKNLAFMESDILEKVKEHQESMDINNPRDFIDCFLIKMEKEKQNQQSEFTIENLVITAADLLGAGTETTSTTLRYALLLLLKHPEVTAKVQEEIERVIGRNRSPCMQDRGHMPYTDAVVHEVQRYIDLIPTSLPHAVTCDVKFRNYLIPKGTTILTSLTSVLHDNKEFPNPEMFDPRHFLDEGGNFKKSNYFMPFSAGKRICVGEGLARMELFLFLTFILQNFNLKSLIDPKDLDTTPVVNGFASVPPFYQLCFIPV

The experiment addresses Cytochrome P450 2C19 (Homo sapiens) (UniProt P33261). Briefly: Cytochrome panel assay with activity outcomes. The settings on record: recombinant CYP, pro-luciferin dealkylation, luminescence, p450-cyp2c19; series mostly up to 57.1 µM.
For `O=C(O)c1cc(-c2ccncc2)nc2ccccc12`, the activity, negative = inhibition was 15.6% [at 11.4 µM].
For `O=C1CCCC=C1[C@H](CCc1ccccc1)OC(=O)c1ccc(Br)cc1`, the half-maximal activity concentration (AC50) (as a rule, the concentration at which the activity in the assay is half-maximal) was 1580 nM (active).
In the case of `Cc1ccc(CNC(=O)Cc2csc(Nc3nc(=S)[nH]c4ccccc34)n2)cc1`, the half-maximal activity concentration (AC50) is 2240 nM (active).
Take `CC/C=C\CC[C@H](OC(=O)c1ccc(Br)cc1)C1=CCCCC1=O`: the AC50 is 2000 nM (active).
Regarding `Cn1c(=O)c(-c2ccccc2)nc2cncnc21`, the AC50 result is “inactive”.
Same read-out and setting: the value for `O=c1onc2n1-c1cc(Br)ccc1OC2` was “inactive”; that for `CCCC[C@@H]1C[C@H]1C(NC(=O)c1ccco1)c1ccc(Cl)cc1` (stereo partly drawn) was 316 nM (active).
Still for that read-out and setting: next, `CCCC[C@@H]1C[C@H]1C(NC(=O)c1ccco1)c1ccccc1` (stereo partly drawn): 1260 nM (active).
Still for that read-out and setting: the value for `CCC[C@@H]1C[C@@]1(CCC)C(NC(=O)OCc1ccccc1)c1ccc(-c2ccccc2)cc1` (stereo partly drawn) was 1260 nM (active).
For `c1ccc2sc(SCCSc3nc4ccccc4s3)nc2c1`, the activity, negative = inhibition is 6.86% [at 11.4 µM].
For the compound `COc1cccc(C(C(=O)Nc2ccc(F)cc2)N(C(=O)Cn2nnc3ccccc32)C2CC2)c1` (stereo not drawn), the AC50 is 20000 nM (active).
Same read-out and setting: next, `CCc1ccc(N2C(=O)c3ccc4c5c(ccc(c35)C2=O)CC4)cc1`: 3160 nM (active); `Cc1ccccc1C(=O)N1CCc2ccccc2C1`: 1410 nM (active); `CCN(CCCc1ccccc1)CCCc1ccccc1`: “inactive”.
The same measure, in the same setting: the value for `O=C(c1ccco1)N1CCC2(CCN(Cc3ccccc3)CC2)CC1` was “inactive”; that for `Cc1onc(-c2c(Cl)cccc2Cl)c1C(=O)N1CCc2ccccc2C1` was 2820 nM (active); that for `CC1(C)C(=O)C(c2ccccc2)=C2CN3C(=O)N(CCc4ccccc4)C(=O)C3(Cc3ccc(C(F)(F)F)cc3)C=C21` (stereo not drawn) was “inactive”.
On to `NC(N)=NC[C@@H]1CCCCCCN1`, for which the activity, negative = inhibition was 23.1% [at 11.4 µM].
Consider `O=C(COc1ccc(/C=N/NC(=O)c2ccccc2)cc1)Nc1ccc([N+](=O)[O-])cc1`, for which the AC50 entry was “inactive”.
The same measure, in the same setting: the value for `CCC[C@@H]1C[C@@]1(CCC)C(NS(=O)(=O)c1cccc2cccnc12)c1ccc(Cl)cc1` (stereo partly drawn) was 3160 nM (active); that for `CCCC[C@@H]1C[C@H]1C(NC(=O)c1ccco1)c1ccc(C(=O)OC)cc1` (stereo partly drawn) was 1000 nM (active).
For `Cc1ccc(N2C(=O)CSC2c2cccnc2)cc1F` (stereo not drawn), the half-maximal activity concentration (AC50) was 20000 nM (active).
As for `CC(=O)OC[C@@H]1O[C@@H](O/N=C2/C[C@@H](O)[C@@H](O)[C@@H]3[C@@H]4C(=O)N(C5CCCCC5)C(=O)[C@H]4CC[C@H]23)[C@H](OC(C)=O)[C@H](OC(C)=O)[C@@H]1OC(C)=O`, the activity, negative = inhibition was 9.71% [at 11.4 µM].
For `CCCC[C@@H]1C[C@H]1C(NC(=O)c1ccco1)c1ccc(-c2ccccc2)cc1` (stereo partly drawn), the concentration at half-maximal activity (AC50) was 25100 nM (active).
The same measure, in the same setting: next, `CCC[C@@H]1C[C@@]1(CCC)C(NC(=O)c1ccco1)c1ccc(Cl)cc1` (stereo partly drawn): 3160 nM (active).
For the compound `COC(=O)C[C@@H]1O[C@H]1[C@H](C)[C@@H](OC)C(C)C`, the AC50 was 3980 nM (active).
As for `O=C1[C@H]2[C@H]3[C@H](O)[C@H](O)C/C(=N/OC[C@@H](O)COCc4ccco4)[C@@H]3CC[C@@H]2C(=O)N1Cc1ccc2c(c1)OCO2`, the activity, negative = inhibition was -24.6% [at 11.4 µM].
`CC(C)=CCC/C(C)=C/CO/N=C1/C[C@@H](O)[C@@H](O)[C@@H]2[C@@H]3C(=O)N(Cc4ccc5c(c4)OCO5)C(=O)[C@H]3CC[C@H]12`: the activity, negative = inhibition was -41.4% [at 11.4 µM].
Regarding `CCOC(=O)N/N=C1/C[C@@H](O)[C@@H](O)[C@@H]2[C@@H]3C(=O)N(C(C)(C)C)C(=O)[C@H]3CC[C@@H]12`, the activity, negative = inhibition is -19.4% [at 11.4 µM].
Turning to `CS(=O)(=O)N1CCC2(CCCN(C(=O)Nc3cccc(F)c3)C2)CC1`, the AC50 entry is “inactive”.
As to `O=C(Cc1csc(Nc2nc(=S)[nH]c3ccccc23)n1)NCc1cccc(Cl)c1`, the AC50 was 794 nM (active).
Still for that read-out and setting: next, `COc1ccc(CNC(=O)Cc2csc(Nc3nc(=S)[nH]c4ccccc34)n2)cc1`: 2820 nM (active).
On the same count and under the same terms, the value for `Oc1cc2c(cc1O)CN(C(=S)NCCc1ccc(Cl)cc1)CCC2` was 316 nM (active); that for `COc1ccc(-n2c(=O)c(-c3ccc(F)cc3)nc3cnc(OC)nc32)cc1` was “inactive”.
For `CCC(C)(C)n1nnnc1C(c1ccc(C)cc1)N1CCC(C)CC1` (stereo not drawn), the concentration at half-maximal activity (AC50) was 14100 nM (active).
Still for that read-out and setting: the value for `Nc1nc(SCc2ccc([N+](=O)[O-])cc2)c2ncn([C@@H]3O[C@@H](CO)[C@@H](O)[C@H]3O)c2n1` was “inactive”.
The same measure, in the same setting: next, `CSc1n[nH]c(-c2sccc2OCc2ccc(C)cc2)n1`: 1120 nM (active); `NCCCCCC(=O)O`: “inactive”.
With `Cc1c(N2CCCC2)cc2c(c1NC(=O)c1ccccc1Cl)C(C)(C)CC2(C)C`, the AC50 was 794 nM (active).
Still for that read-out and setting: next, `O=C(NNC(=O)c1cc2cc3ccccc3nc2s1)c1cccc(C(F)(F)F)c1`: “inactive”; `O=C(N/N=C/c1cccc(F)c1)c1csc2c1CCCC2`: 7080 nM (active).
The same measure, in the same setting: the value for `COc1ccccc1CNc1ncncc1-c1cccnc1` was 10000 nM (active).
The same measure, in the same setting: next, `COc1cccc(-c2cncnc2NCc2ccccc2OC)c1`: 2000 nM (active); `COc1cccc(-c2cncnc2NCc2ccc(OC)cc2OC)c1`: 1260 nM (active).
For `COC(=O)/C=C\c1cc(O)ccc1O`, the concentration at half-maximal activity (AC50) was 15800 nM (active).
On the same count and under the same terms, next, `CSc1nnc2c(n1)OC(C)N(C(=O)c1ccccc1)c1ccccc1-2` (stereo not drawn): “inactive”.
Turning to `CCCn1c(N)c(C(=O)CSc2nc(C)cs2)c(=O)n(C)c1=O`, the half-maximal activity concentration (AC50) was 10000 nM (active).
Regarding `O=C1CC(c2cccs2)c2cc3c(cc2N1)OCO3` (stereo not drawn), the concentration at half-maximal activity (AC50) is 1120 nM (active).
Consider `CC1(C)CO[C@H](CC(=O)O)CN1`, for which the concentration at half-maximal activity (AC50) was 5010 nM (active).
Still for that read-out and setting: next, `COC(=O)COc1ccsc1C(=O)OC`: “inactive”; `CSc1nc(N)nc(-c2cccs2)c1C#N`: 7940 nM (active).
Same read-out and setting: the value for `Cc1c(-c2ccc(F)cc2)nc(N)c(C#N)c1-c1cccs1` was 4470 nM (active); that for `CN(C)C(=O)c1ccc(-c2cncnc2NC2CCNCC2)cc1` was “inactive”; that for `COc1cccc(OCC(=O)NN=C2c3ccccc3-c3ccccc32)c1` was 708 nM (active).
The same measure, in the same setting: next, `Cc1cccc2c1OCC/C2=N\NC(=O)COc1ccccc1`: 3160 nM (active).
Regarding `N#C[C@H]1CN[C@H](N)N[C@@H]1N`, the activity, negative = inhibition is 14.3% [at 11.4 µM].
`NCCNC(=O)c1ccc(Cl)cc1`: the AC50 result was “inactive”.
Turning to `CCOc1ccc2c(c1)nc(SCC(=O)c1ccc(Br)s1)n2C`, the AC50 was 708 nM (active).
On the same count and under the same terms, next, `COc1ccc2c(c1)nc(SCC(=O)c1ccc(Br)s1)n2C`: 398 nM (active); `CC(=O)Nc1ccc(NC(=O)C/C(C)=N/NC(=O)C(=O)N2CCCC2)cc1`: “inactive”; `Cc1cc(O)c(/C=N/Nc2cccc(Cl)c2)c(=O)o1`: 3160 nM (active).
`O=C(Nc1cccc(C(=O)Nc2ccc(S(=O)(=O)O)c3cc(S(=O)(=O)O)cc(S(=O)(=O)O)c23)c1)Nc1cccc(C(=O)Nc2ccc(S(=O)(=O)O)c3cc(S(=O)(=O)O)cc(S(=O)(=O)O)c23)c1`: the AC50 result is “inactive”.
Same read-out and setting: next, `COc1ccc(S(=O)(=O)N2CC3C4C=CC(C4)C3C2)cc1` (stereo not drawn): 891 nM (active).
